Consider 31 compounds from PubChem BioAssay (Tox21).

Structures are written as SMILES. Values joined by “and” are separate entries in the source; they are usually repeats but may differ in a detail not shown here. Equal values may be shown once. Some compounds were tested as several samples or in several runs, with calls that do not always agree. Active and inactive are the calls of the source. Unless noted, the call rests on the fitted dose curve; in most records, active means well fitted curve in the direction sought with a large enough effect in the repeat runs; inconclusive means weak or mixed curves; inactive means no such curve, though single readings can be large; an effect the other way counts as inactive or inconclusive.

Experiment [1] is described as follows: qHTS assay to identify small molecule antagonists of the thyroid receptor (TR) signaling pathway (AID 743065). Further: nearly all actives have a fitted effect of over 55% in size. Further: potency means the concentration at half of the fitted maximal effect. The procedure, abridged: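 GH3.TRE-Luc rat pituitary cells carrying two TR response elements driving luciferase were plated for 4 h, given compound plus 1 nM T3 (final), and incubated 23.5 h at 37 C. ONE-Glo luminescence measured reporter inhibition; CellTiter-Fluor fluorescence tracked cytotoxicity.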
(Quantitative high-throughput screening tests each substance at several concentrations.)

Experiment [2] relates to thyroid hormone receptor (rat, GH3 cells). Put plainly: qHTS assay to identify small molecule agonists of the thyroid receptor (TR) signaling pathway (AID 743066; calls by dose curve; further: potency means the concentration at half of the fitted maximal effect).
Experiment [3] in a line: qHTS assay to identify small molecule antagonists of the estrogen receptor alpha (ER-alpha) signaling pathway - cell viability counter screen (AID 743074; calls by dose curve;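 further: HEK293 cells carrying ER-alpha-UAS-bla reporter stimulated with 17beta-estradiol; nearly all actives have a fitted effect of over 45% in size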; further: potency means the concentration at half of the fitted maximal effect).
Experiment [4] can be described thus: qHTS assay to identify small molecule antagonists of the estrogen receptor alpha (ER-alpha) signaling pathway using the BG1 cell line - cell viability counter screen (AID 743081).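 Further: compound given together with 17beta-estradiol as the ER stimulus; series mostly up to about 70 µM; nearly all actives have a fitted effect of over 45% in size.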
Experiment [5] addresses Estrogen receptor (Homo sapiens) (UniProt P03372). Put plainly: qHTS assay to identify small molecule agonists of the estrogen receptor alpha (ER-alpha) signaling pathway (AID 743075; calls by dose curve;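 further: HEK293 GripTite cells with ER-alpha and UAS-driven beta-lactamase reporter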; further: potency means the concentration at half of the fitted maximal effect).
Experiment [6] shares this target. In words: qHTS assay to identify small molecule agonists of the estrogen receptor alpha (ER-alpha) signaling pathway using the BG1 cell line (AID 743079). Further: nearly all actives have a fitted effect of over 20% in size. Further: potency means the concentration at half of the fitted maximal effect.
A short description of experiment [7]: qHTS assay to identify small molecule antagonists of the estrogen receptor alpha (ER-alpha) signaling pathway using the BG1 cell line (AID 743080; calls by dose curve;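 further: BG1 cells stimulated with 17beta-estradiol alongside compound; nearly all actives have a fitted effect of over 25% in size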; further: potency means the concentration at half of the fitted maximal effect). The procedure, abridged: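 BG1-Luc-4E2 cells (endogenous full-length ER-alpha, 4xERE luciferase) hormone-starved 5 days in charcoal-stripped FBS, plated 4,000/well for 24 h, then compound plus 17beta-estradiol for 21.5 h at 37 C; ONE-Glo luminescence read.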

The target in experiment [8] is Aromatase (Homo sapiens) (UniProt P11511). In words: qHTS assay to identify aromatase inhibitors (AID 743083). Further: nearly all actives have a fitted effect of over 55% in size. Further: potency means the concentration at half of the fitted maximal effect.
A short description of experiment [9]: qHTS assay to identify aromatase inhibitors - cell viability counter screen (AID 743084).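 Further: cells stimulated with testosterone during compound exposure; nearly all actives have a fitted effect of over 55% in size.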 Further: potency means the concentration at half of the fitted maximal effect.
In experiment [10] the target is Estrogen receptor (Homo sapiens) (UniProt P03372). In words: qHTS assay to identify small molecule antagonists of the estrogen receptor alpha (ER-alpha) signaling pathway (AID 743069; active means well fitted curve in the direction sought with a large enough effect in the signal ratio in the repeat runs, not every such curve was filed as active; inconclusive means weak or mixed curves, or effect the other way; inactive means no such curve, though single readings can be large or run the other way; the % refers to the signal ratio; further: potency means the concentration at half of the fitted maximal effect). The procedure, abridged: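 Estradiol-stimulated ER-alpha-UAS-bla HEK293 cells, 18 hr compound exposure at 37C. LiveBLAzer B/G substrate, 2 hr RT, fluorescence read.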
Estrogen receptor (Homo sapiens), sequence (P03372 whole entry, looked up): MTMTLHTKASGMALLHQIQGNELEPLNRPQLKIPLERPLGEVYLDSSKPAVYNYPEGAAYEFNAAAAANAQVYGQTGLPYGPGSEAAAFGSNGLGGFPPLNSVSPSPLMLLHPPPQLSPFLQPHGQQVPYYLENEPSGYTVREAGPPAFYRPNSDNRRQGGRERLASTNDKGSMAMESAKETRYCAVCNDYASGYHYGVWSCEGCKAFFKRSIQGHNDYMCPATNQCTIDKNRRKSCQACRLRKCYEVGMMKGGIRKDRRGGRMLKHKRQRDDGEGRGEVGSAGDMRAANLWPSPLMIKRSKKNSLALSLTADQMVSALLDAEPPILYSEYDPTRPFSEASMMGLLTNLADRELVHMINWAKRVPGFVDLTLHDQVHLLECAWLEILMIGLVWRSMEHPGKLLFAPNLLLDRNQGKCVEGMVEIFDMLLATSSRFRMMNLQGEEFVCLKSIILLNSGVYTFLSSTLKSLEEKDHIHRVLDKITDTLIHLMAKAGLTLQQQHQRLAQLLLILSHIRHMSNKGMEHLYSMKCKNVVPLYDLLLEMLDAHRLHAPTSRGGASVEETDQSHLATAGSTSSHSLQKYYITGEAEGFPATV

Aromatase (Homo sapiens), sequence (P11511 whole entry, looked up): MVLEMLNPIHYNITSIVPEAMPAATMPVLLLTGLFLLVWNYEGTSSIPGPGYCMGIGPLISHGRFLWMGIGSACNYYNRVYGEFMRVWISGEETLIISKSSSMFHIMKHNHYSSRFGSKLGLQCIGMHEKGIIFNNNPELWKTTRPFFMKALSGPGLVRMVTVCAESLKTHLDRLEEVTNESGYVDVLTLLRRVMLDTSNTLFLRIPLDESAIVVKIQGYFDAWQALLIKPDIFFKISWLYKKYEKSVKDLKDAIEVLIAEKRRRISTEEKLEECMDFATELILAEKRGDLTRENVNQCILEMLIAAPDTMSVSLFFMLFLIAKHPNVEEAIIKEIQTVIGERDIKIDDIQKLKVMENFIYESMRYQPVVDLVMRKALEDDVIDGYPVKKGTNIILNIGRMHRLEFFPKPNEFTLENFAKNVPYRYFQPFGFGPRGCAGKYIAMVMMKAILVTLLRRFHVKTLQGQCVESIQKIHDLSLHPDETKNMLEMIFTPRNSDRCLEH

Take `O=C=Nc1ccc(Cc2ccc(N=C=O)cc2)cc1`: the Potency entry in experiment [1], in experiment [2], in experiment [3] and in experiment [4] was “inactive” in each case.
Turning to `Oc1ccc(O)cc1`, the Potency in experiment [1] was 21.1 µM (active) and 30.5 µM (active) and 30.6 µM (active); in experiment [8] it was “inactive and 60.8 µM (active)”; in [9] it was “inactive and 54.2 µM (active)”. Moreover, the Potency entry in experiment [2], in experiment [3], in [5], in [6], in experiment [7] and in experiment [4] was “inactive” throughout.
`c1ccc2cc(Nc3ccc(Nc4ccc5ccccc5c4)cc3)ccc2c1`: the Potency entry in experiment [1], in experiment [2], in experiment [3], in [4], in [8] and in experiment [9] was “inactive” throughout.
Turning to `NNc1ccc(C(=O)O)cc1`, the Potency entry in experiment [1], in experiment [2], in [3], in [4], in experiment [8] and in [9] was “inactive” throughout.
`O=CCc1ccccc1`: the Potency result in experiment [1], in experiment [2], in experiment [3], in experiment [4], in experiment [8] and in [9] was “inactive” throughout.
With `CCOCCOCCO`, the Potency result in experiment [1], in [2], in experiment [3], in experiment [4], in experiment [8] and in experiment [9] was “inactive” throughout.
For the compound `O=C(Nc1ccc(Cl)cc1)Nc1ccc(Cl)c(Cl)c1`, the Potency was 2.66 µM (active) and 2.72 µM (active) and 2.73 µM (active) in experiment [1]; 3.47 µM [cytotoxic] (active) in [10]; 13.3 µM (active) and 24.2 µM (active) in [7]; 9.64 µM (active) and 13.7 µM (active) in experiment [8]; 19.2 µM (active) and 30.6 µM (active) in experiment [9]. Also, the Potency result in [2], in experiment [5] and in experiment [4] was “inactive” in each case.
As to `S=C(NC1CCCCC1)NC1CCCCC1`, the Potency entry in experiment [1], in experiment [2], in experiment [10], in experiment [5], in experiment [4] and in [9] was “inactive” in each case. In addition, the Potency was 48.1 µM (active) in experiment [3]; 75.5 µM (active) and 54.5 µM (active) in experiment [7].
Regarding `CCC(C)OC(=O)c1ccc(O)cc1` (configuration not stated), the Potency entry in experiment [1], in experiment [2], in experiment [10], in experiment [3], in experiment [4] and in [8] was “inactive” in each case. The Potency entry in experiment [9] was “inactive”. The Potency in experiment [5] was 24.7 µM [inconclusive] (active) and 38.9 µM [inconclusive] (active); in [6], 6.9 µM (active) and 6.11 µM (active).
Regarding `CC(=O)O[C@]1(C(C)=O)CC[C@H]2[C@@H]3C=C(Cl)C4=CC(=O)[C@@H]5C[C@@H]5[C@]4(C)[C@H]3CC[C@@]21C`, the Potency is 24.3 µM (active) and 54.5 µM (active) in [1]; “inactive and 54.4 µM (active)” in [8]. The Potency result in experiment [2], in experiment [3], in [4] and in experiment [9] was “inactive” in each case.
For `O=C(O)c1ccccc1Nc1cccc(C(F)(F)F)c1`, the Potency in experiment [1] was 23.7 µM (active) and 27.3 µM (active). In addition, the Potency result in experiment [2], in experiment [3], in experiment [5], in experiment [6], in [7] and in experiment [4] was “inactive” each time. Further, the Potency entry in experiment [8] and in experiment [9] was “inactive” each time.
For `C/C=C/C(=O)O`, the Potency entry in [1], in experiment [2], in experiment [3] and in experiment [4] was “inactive” throughout.
As to `Brc1cc(Oc2cc(Br)c(Br)c(Br)c2Br)c(Br)c(Br)c1Br`, the Potency result in experiment [2], in experiment [3], in experiment [4], in experiment [8] and in experiment [9] was “inactive” throughout.
Consider `O=c1oc(=O)c2cc3c(=O)oc(=O)c3cc12`, for which the Potency result in experiment [1], in [2], in experiment [3], in [4], in experiment [8] and in experiment [9] was “inactive” throughout.
On to `O=C1c2cccc(O)c2C(=O)c2c(O)cccc21`, for which the Potency entry in experiment [1], in experiment [2], in [3], in experiment [8] and in experiment [9] was “inactive” throughout.
Regarding `Nc1ccc(Nc2ccccc2)cc1`, the Potency result in experiment [3], in experiment [5], in experiment [6], in experiment [7], in [4] and in experiment [8] was “inactive” throughout. In addition, the Potency in experiment [9] was 61.1 µM (active) and inactive.
Turning to `CC(C)CC(C)(O)C#CC(C)(O)CC(C)C` (configuration not stated), the Potency entry in experiment [1], in [2], in [3], in experiment [4] and in experiment [9] was “inactive” in each case.
As to `CC(=O)c1ccccn1`, the Potency result in experiment [1], in experiment [2], in experiment [3], in experiment [4], in [8] and in experiment [9] was “inactive” throughout.
For `CCOC(=O)C(C#N)=C(c1ccccc1)c1ccccc1`, the Potency entry in [1], in experiment [2], in experiment [3], in experiment [4], in experiment [8] and in experiment [9] was “inactive” throughout.
For `Nc1ncnc2nc[nH]c12`, the Potency entry in [10], in [3], in [5], in experiment [6], in experiment [7] and in [4] was “inactive” each time. Moreover, the Potency entry in [8] and in experiment [9] was “inactive” in each case.
For `C[Si](C)(C)O[Si](C)(C)C`, the Potency result in experiment [1], in [2], in experiment [3], in experiment [4], in experiment [8] and in [9] was “inactive” throughout.
For the compound `NC=O`, the Potency result in experiment [1], in experiment [2], in experiment [4], in [8] and in experiment [9] was “inactive” each time.
Consider `C[C@]12CC[C@H]3[C@@H](CCC4=CC(=O)CC[C@@]43C)[C@@H]1CC[C@@H]2C(=O)CO`, for which the Potency result in experiment [2], in experiment [3], in experiment [5], in experiment [7], in [4] and in experiment [8] was “inactive” throughout. In addition, the Potency result in [9] was “inactive”. For the same compound, the Potency in [6] was 7.7 µM (active).
Turning to `CCCCCCCCCCCO`, the Potency result in experiment [2], in experiment [10], in experiment [3], in experiment [5], in experiment [6] and in [7] was “inactive” each time. Further, the Potency result in [4] was “inactive”. Also, the Potency result was “inactive and 27.3 µM (active)” in experiment [8]; “inactive and 27.3 µM (active)” in experiment [9].
Take `CC(C)=CCC/C(C)=C\CO`: the Potency result in [1], in [3], in experiment [4] and in experiment [9] was “inactive” throughout. Further, the Potency in experiment [2] is 24.5 µM (active) and inactive.
With `CNCCCC12CCC(c3ccccc31)c1ccccc12`, the Potency entry in experiment [3] was “inactive and 49 µM (active)”; in experiment [8], “inactive and 30.6 µM (active)”; in experiment [9], “inactive and 54.5 µM (active)”. For the same compound, the Potency entry in [5], in [6] and in experiment [4] was “inactive” in each case.
In the case of `C=C(C)C1CC=C(C)CC1` (configuration not stated), the Potency entry in experiment [10], in [3], in experiment [5], in experiment [6], in experiment [7] and in experiment [4] was “inactive” in each case. The Potency entry in [8] and in [9] was “inactive” in each case.
`O=C(Nc1ccc([N+](=O)[O-])cc1Cl)c1cc(Cl)ccc1O`: the Potency entry in [10], in [5], in experiment [4] and in experiment [9] was “inactive” throughout. In addition, the Potency was 841 nM (active) in experiment [7]; “inactive and 1.93 µM (active)” in experiment [8].
Regarding `CN(C)CCN(Cc1cccs1)c1ccccn1`, the Potency entry in [2], in experiment [10], in [3], in experiment [5], in experiment [6] and in experiment [7] was “inactive” each time. Besides, the Potency result in experiment [4] was “inactive”.
Turning to `CC(C)Oc1ccc2c(=O)c(-c3ccccc3)coc2c1`, the Potency result in experiment [4], in experiment [8] and in experiment [9] was “inactive” each time.
As for `CCCCC/C=C/C=C/C=O`, the Potency result in experiment [2], in experiment [3], in [4], in [8] and in experiment [9] was “inactive” each time.
